Screens as filed in PubChem BioAssay.
Efflux pump mplx = inhibitors of Candida efflux pumps in yeast, primary screen, S. cerevisiae, Nile Red, multiplex | AID 485275, 2010 | 0.44% of 330,000 active | inhibition, % at 10 µM | S. cerevisiae Candida pump triplex;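 active = plate passing quality check with inhibition over a set limit, or well fluorescence over plate mean plus 4 SD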;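 also: Nile Red retained in pooled yeast measured as flow cytometry median fluorescence; 0% = buffer negative control and 100% = Enniatin B positive control; higher means more Nile Red kept so more efflux inhibition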
HDAC3 inhib = HDAC3 deacetylase inhibitors, primary screen, biochemical, fluorescence, cell-free homogeneous; recombinant HDAC3, fluorogenic peptide/trypsin coupled; AID 2718, 2010; 0.15% of 320,000 active; inhibition, % at 8.3 µM; Histone deacetylase 3 (Homo sapiens), O15379; in the data active = inhibition above about 26%, passing the limit was not always enough; inconclusive = no clear call, values can overlap the other calls
Target sequence (O15379 whole entry, looked up): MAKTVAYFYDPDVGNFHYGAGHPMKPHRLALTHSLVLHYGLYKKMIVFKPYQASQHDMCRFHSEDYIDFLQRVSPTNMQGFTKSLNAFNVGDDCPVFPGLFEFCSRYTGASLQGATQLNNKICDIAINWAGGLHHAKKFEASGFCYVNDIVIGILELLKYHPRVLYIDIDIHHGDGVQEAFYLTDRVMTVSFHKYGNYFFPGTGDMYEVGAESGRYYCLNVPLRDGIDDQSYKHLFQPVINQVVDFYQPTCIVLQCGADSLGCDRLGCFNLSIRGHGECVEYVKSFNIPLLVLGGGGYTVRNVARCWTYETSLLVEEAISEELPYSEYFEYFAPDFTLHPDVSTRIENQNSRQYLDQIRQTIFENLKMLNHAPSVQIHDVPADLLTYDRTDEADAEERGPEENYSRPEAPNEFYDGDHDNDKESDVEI
Rtt109 HAT inh = inhibitors of C. albicans Rtt109/Vps75 HAT, primary screen, biochemical, ThioGlo CoA-SH fluorescence, plate reader; Histone acetyltransferase RTT109 (Candida albicans (strain SC5314 / ATCC MYA-2876)), …; purified Rtt109/Vps75, 4 h; AID 540336, 2011; 0.16% of 330,000 active; inhibition, % at 34.9 µM;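 active = inhibition of at least 50% in every replicate; inconclusive = best replicate reaches 50% inhibition but some replicates fall short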
GRK2 aptamer HTS = compounds blocking aptamer binding on GRK2 – biochemical, human GRK2, bead flow cytometry, HTS, primary screen; AID 488847, 2010; inhibition of aptamer binding, % at 10 µM; Beta-adrenergic receptor kinase 1 (Homo sapiens), P25098; FAM-aptamer displacement from GRK2; 0.59% of 330,000 active;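 active = inhibition of aptamer binding above 40%, roughly 3 SD of noise, on plates passing a quality check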;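 also: median bead fluorescence of bound FAM aptamer so fluorescent compounds give negative values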
Rce1 inh = yeast Rce1p protease inhibitors, primary screen, biochemical, fluorescence, cell-free homogeneous; CAAX prenyl protease 2 (Saccharomyces cerevisiae (strain ATCC 204508 / S288c)), Q03530; yeast membranes, quenched prenylated peptide cleavage fluorescence; calls only; 0.27% of 290,000 active;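 active = fall in fluorescence gain of 50% or more versus controls, with final raw signal at or below 3038400; inconclusive = same 50% fall but final raw signal above 3038400; inactive = fall in fluorescence gain under 50%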;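 also: plate controls were neutral control wells for no effect and wells lacking membranes for full effect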
ALR inh = inhibitors of human ALR sulfhydryl oxidase, primary screen, biochemical, H2O2 detection, HRP-luminol luminescence, single point; inhibition, % (no concentration beside the values); FAD-linked sulfhydryl oxidase ALR (Homo sapiens), P55789; purified ALR, DTT oxidation; 3.8% of 290,000 active;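 active = mean replicate inhibition above about 79%, with every replicate also reaching it, limit read from the data; inconclusive = only one of the two criteria met; inactive = mean below limit and not every replicate reaching it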
* hit, by the source's call; i = inactive; ? = inconclusive; . = no result given; + = active, no number. Compounds with a hit are over-represented: about 4.5% of the library has one in this group of screens.

SMILES	Efflux pump mplx	HDAC3 inhib	Rtt109 HAT inh	GRK2 aptamer HTS	Rce1 inh	ALR inh
Cc1cccc(-n2c(-c3ccncc3)n[nH]c2=S)c1C	0	16	7	1	i	.
N#C/C(=C\c1ccc(F)c(F)c1)C(=O)NC1CCCCC1	0	-16	8	2	i	98*
Cc1nn(-c2ccc(Cl)cc2)c2[nH]c(CCl)cc(=O)c12	0	-1	-3	0	i	4
Cc1oc(-c2ccccc2Cl)nc1CS(=O)CC(=O)NCCCN1CC(C)CC(C)C1 (stereo not drawn)	0	?	2	0	i	89*
COc1ccc(NC(=O)CN2C(=O)NC(C)(C3CC3)C2=O)cc1S(=O)(=O)N1CCCCC1 (stereo not drawn)	0	8	-3	0	.	.
Cc1ccc(C(=O)N2CCCC(Nc3ccc(F)cc3)C2)cc1C (stereo not drawn)	0	-3	-5	0	i	99*
C/C(=N\NC(=O)c1cccc(C)c1O)c1ccc(NC(=O)Cc2ccccc2)cc1	0	11	-5	0	i	17
COC(=O)c1ccc(/C=N/NC(=O)C2CC(=O)N(c3ccc(OC)cc3)C2)cc1 (stereo not drawn)	0	5	-5	0	i	-6
COc1ccc(-c2csc(C3=C(O)CN(CCCN4CCCC4=O)C3=N)n2)cc1OC	0	-1	12	0	i	96*
CCCCCn1c(SCC2CCCO2)nc2cc(C(=O)N3CCC(C(N)=O)CC3)ccc2c1=O (stereo not drawn)	0	8	-6	0	.	.
C=CCNc1oc(-c2cccc(F)c2)nc1C#N	0	.	4	0	.	.
CC(CC(=O)Nc1ccc(F)cc1)S(=O)(=O)c1ccc2c(c1)NC(=O)CO2 (stereo not drawn)	0	1	-6	4	i	-9
CCS(=O)(=O)N1CCN(S(=O)(=O)c2ccc3ccccc3c2)CC1	0	-3	0	0	i	.
Cc1ccccc1OCC(=O)Nc1ccncc1	0	3	-9	0	i	99*
O=C(CCl)N(O)c1ccc(C=Cc2ccccc2)cc1	.	.	2	.	.	.
CC(C)n1nc(C(=O)Nc2cccc(S(=O)(=O)N3CCCCC3)c2)c2ccccc2c1=O	1	3	7	1	.	-2
CCOc1ccc(C2C(C(=O)c3ccc(C)o3)=C(O)C(=O)N2c2nc(C)c(C(=O)OC)s2)cc1 (stereo not drawn)	0	6	6	18	i	97*
Cc1cccc(Nc2nc(-c3ccccn3)cs2)n1	0	4	5	0	i	89*
O=c1[nH]c2cccc(F)c2n2cccc12	0	-2	-4	0	i	.
C[N+]1(CC(=O)NNc2c3ccccc3nc3ccccc23)CCOCC1	0	3	.	5	i	99*
Cc1oc(=O)c(NC(=O)c2cccc(Cl)c2)cc1C(=O)c1ccccc1	0	4	4	0	i	97*
Cc1cccc(C(=O)Nc2cccc(C(=O)N3CCOCC3)c2)c1	0	-2	-3	0	i	-6
O=C(Nc1nc2c(s1)COc1ccccc1-2)c1cccs1	0	.	-7	1	i	96*
CCc1c(O)nc(SCc2nc3ccccc3c(=O)[nH]2)[nH]c1=O	0	-5	-12	0	i	98*
COc1ccc(CNC(=O)c2cccc3c2C(=O)N(CC2CCCO2)C3)cc1 (stereo not drawn)	0	.	-6	3	i	88*
SMILES	Efflux pump mplx	HDAC3 inhib	Rtt109 HAT inh	GRK2 aptamer HTS	Rce1 inh	ALR inh
Cc1cc2occ(CC(=O)N(C)CC(=O)Nc3ccc(F)cc3)c2cc1C	0	6	15	0	i	-1
COc1ccccc1NCC(O)Cn1c2ccccc2c2ccccc21 (stereo not drawn)	0	5	15	0	.	87*
C=CCNc1nc(Cl)nc(NCc2ccco2)n1	0	-12	1	0	i	37
COc1ccc(-c2noc(CN3CCN(C(=O)c4cccs4)CC3)n2)c(OC)c1OC	0	7	-1	4	i	1
CC(=O)N1CCN=C1SCc1cccc(C)c1	0	2	0	1	i	96*
CC(C)(CO)CNC(=O)CCc1nnc(-c2ccc(-c3ccccc3)cc2)o1	0	3	0	3	i	.
Cc1ccn2cc(-c3cccc([N+](=O)[O-])c3)nc2c1	0	-8	9	0	i	91*
O=C(COC(=O)c1ccc(Br)o1)Nc1ccc(N2CCOCC2)cc1	0	.	3	5	.	.
O=C(c1ccoc1)N1CCCC(N2CCN(c3cccc(Cl)c3)CC2)C1 (stereo not drawn)	-1	-5	15	3	i	93*
CCN(CC)CCNC(=O)c1cn(CCOC)c(=O)c2c1c1ccccc1n2C	0	3	-9	0	i	-6
CCOc1ccc(CN(C(=O)c2cc(=O)c3cc(C)cc(C)c3o2)C2CCS(=O)(=O)C2)cc1 (stereo not drawn)	0	-6	23	2	i	-8
O=C(NCc1cccnc1)c1ccc(COc2ccccc2Cl)cc1	0	8	1	1	.	98*
CCCCN1CC(O)=C(c2nc(-c3ccc(Br)cc3)cs2)C1=N	0	-9	-3	0	i	-3
Cc1cc(C(=O)N2CCCC(N3CCN(c4cccc(Cl)c4)CC3)C2)nn1C (stereo not drawn)	0	-2	0	5	i	22
CC(C)C(=O)Nc1nnc(NC(=S)Nc2ccccc2)s1	0	7	8	0	i	82*
COc1ccc2c(c1)[C@H]1[C@H](CO2)[C@H](c2ccccc2)[C@]2(C)C(=O)Nc3ccc(C)cc3C(=O)N12	0	6	6	0	.	2
COc1ccc(-c2nc(-c3cccs3)no2)cc1	0	2	52*	1	i	-1
CC1CN(C(=O)c2ccccc2Nc2ccc(SC(F)F)cc2)CC(C)O1 (stereo not drawn)	0	3	-8	2	i	99*
Cc1ccc(N(CC(=O)NC2CCCCC2)S(=O)(=O)c2cccs2)cc1	0	7	-4	0	i	-7
CCOC(=O)CN1C(=O)S/C(=C/C=C/c2ccc(N(C)C)cc2)C1=O	0	1	-1	0	i	55
O=C(c1ccccc1)N1N=C(c2ccccc2)CC1c1ccccc1 (stereo not drawn)	1	11	0	0	i	0
